Out of some 310,000 compounds screened, about 14,000 (4.5%) showed an effect of 50% or more. The effect is printed as a negative number. Only a selection was taken, and strong results are over-represented in it overall.
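Further: peak tail current of the secondary pulse compared with the same well before compound.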

In this experiment the target is human ether-à-go-go-related gene (hERG) potassium channel (human, UniProt Q12809). Put plainly: primary screen, population patch clamp on CHO cells stably expressing hERG; higher = less effect of the substance.
human ether-à-go-go-related gene (hERG) potassium channel, sequence (Q12809 whole entry, looked up): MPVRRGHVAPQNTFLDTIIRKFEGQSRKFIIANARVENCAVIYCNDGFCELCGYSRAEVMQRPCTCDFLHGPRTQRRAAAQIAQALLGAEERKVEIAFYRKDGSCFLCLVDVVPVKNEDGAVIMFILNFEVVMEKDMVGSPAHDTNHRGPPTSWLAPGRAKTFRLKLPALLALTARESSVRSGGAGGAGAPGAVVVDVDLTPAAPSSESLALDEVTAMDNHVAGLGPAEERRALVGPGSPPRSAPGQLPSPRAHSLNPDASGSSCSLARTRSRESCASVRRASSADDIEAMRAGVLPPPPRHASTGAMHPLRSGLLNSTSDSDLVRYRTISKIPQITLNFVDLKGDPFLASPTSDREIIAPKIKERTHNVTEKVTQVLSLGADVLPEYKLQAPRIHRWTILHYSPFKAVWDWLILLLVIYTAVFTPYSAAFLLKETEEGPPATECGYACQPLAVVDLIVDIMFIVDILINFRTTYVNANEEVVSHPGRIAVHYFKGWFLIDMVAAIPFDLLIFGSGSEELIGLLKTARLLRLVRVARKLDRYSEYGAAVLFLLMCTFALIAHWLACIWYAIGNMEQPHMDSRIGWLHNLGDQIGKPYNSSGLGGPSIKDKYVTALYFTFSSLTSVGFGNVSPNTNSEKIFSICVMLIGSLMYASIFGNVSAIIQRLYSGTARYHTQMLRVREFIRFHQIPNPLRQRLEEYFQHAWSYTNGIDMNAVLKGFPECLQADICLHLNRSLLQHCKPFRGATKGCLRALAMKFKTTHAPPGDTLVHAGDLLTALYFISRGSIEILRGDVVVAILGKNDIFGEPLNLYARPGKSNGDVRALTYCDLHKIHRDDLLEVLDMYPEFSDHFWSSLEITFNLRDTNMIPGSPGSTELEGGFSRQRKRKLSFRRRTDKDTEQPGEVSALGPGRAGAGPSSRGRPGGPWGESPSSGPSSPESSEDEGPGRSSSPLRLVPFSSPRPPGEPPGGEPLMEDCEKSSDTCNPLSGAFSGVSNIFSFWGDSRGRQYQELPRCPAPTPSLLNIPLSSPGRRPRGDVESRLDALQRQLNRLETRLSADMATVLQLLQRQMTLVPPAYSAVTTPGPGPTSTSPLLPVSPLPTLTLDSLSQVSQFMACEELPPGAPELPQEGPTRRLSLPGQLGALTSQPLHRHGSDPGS
As for `COc1ccccc1-n1cnc2c(c1=O)c1nc3ccccc3nc1n2-c1ccc(C)cc1`, the “hERG current change (%, negative = inhibition) at 10uM” value is -19.7%.
Regarding `CC(=O)c1cccc(CN2CCN(Cc3ccc(F)cc3)C(CCO)C2)c1` (stereo not shown), the “hERG current change (%, negative = inhibition) at 10uM” value stood at -32.9%.
As for `O=C(NCCc1ccccc1)c1ccc(CS(=O)(=O)Cc2ccccc2F)o1`, the “hERG current change (%, negative = inhibition) at 10uM” value is -19.7%.
On to `Fc1ccccc1N1CCN(Cc2nc(-c3ccccc3)no2)CC1`, for which the “hERG current change (%, negative = inhibition) at 10uM” value is given as -6.65%.
`C/C(=N\NC(=O)c1ccc(C)cc1)c1c(C)[nH]n(-c2ccccc2)c1=O`: the “hERG current change (%, negative = inhibition) at 10uM” value is recorded as 14.2%.
As for `Cn1c(C2=C(O)CN(c3ccccc3)C2=N)nc2ccccc21`, the “hERG current change (%, negative = inhibition) at 10uM” value is reported as -13.2%.
In the case of `COc1ccc(Cl)cc1S(=O)(=O)N1CCN=C1Cc1ccccc1`, the “hERG current change (%, negative = inhibition) at 10uM” value was -18.9%.
As to `Cc1ccccc1CN1CCC(n2nccc2NC(=O)CCCc2ccccc2)CC1`, the “hERG current change (%, negative = inhibition) at 10uM” value is reported as -49.3%.
With `CCCCCc1cc(=O)oc2c(C(CCN3CCCCC3)c3ccc(OC)cc3)c(OC)cc(OC)c12` (stereo not shown) the figure was -59.1%.
As to `CCOCCCNCC(=O)Nc1ccc(OC(F)(F)F)cc1.Cl`, the “hERG current change (%, negative = inhibition) at 10uM” value was -56.4%.
With `Cc1cccc(-n2ccnc2CN2CCN(C(C)C)C(CCO)C2)c1` (stereo not shown) the figure was -12.3%; with `Cc1ccc(-n2c(SCCN)nnc2-c2cccc(C)c2)cc1.O=C(O)C(=O)O`, -38%; with `CCn1c(SCC(=O)NC2CCCC2)nnc1-c1cccnc1`, 5.55%.
As for `O=C(NCCc1ccc(F)cc1)NC12CC3CC(CC(C3)C1)C2`, the “hERG current change (%, negative = inhibition) at 10uM” value was -13.4%.
With `O=C(CSCc1ccc([N+](=O)[O-])cc1)Nc1ccccc1C(=O)O` the figure was 24.7%; with `Cc1ccc2cc(CN(CCCN(C)C)C(=S)NCc3ccccc3)c(=O)[nH]c2c1C`, -50.3%.
`CS(=O)(=O)O.Cc1ccc(N(CC2=NCCN2)c2cccc(O)c2)cc1`: the “hERG current change (%, negative = inhibition) at 10uM” value was -51.2%.
Consider `Cc1ccc2cc(CN(CC3CCCO3)C(=O)NC3CCCCC3)c(=O)[nH]c2c1C` (stereo not shown), for which the “hERG current change (%, negative = inhibition) at 10uM” value is listed as -55.4%.
With `COCCN(C(=O)CCC(=O)Nc1cc(C)on1)C(C(=O)NC1CCCC1)c1ccccc1C` (stereo not shown) the figure was 14.7%.
Turning to `CCCn1c2ccc(F)cc2c2nnc(SCCN3CCCCC3)nc21`, the “hERG current change (%, negative = inhibition) at 10uM” value is listed as -64.2%.
With `O=C(NC1CCCC1)c1cc(S(=O)(=O)N2CCOCC2)c(Cl)cc1Cl` the figure was -8.15%; with `O=C(C1CCCC1)N1CCC(CC2CC(c3ccc(Cl)cc3)=NO2)(C(=O)NCC2CCCCC2)CC1` (stereo not shown), -24.1%.
As to `CCOC(=O)c1c(N/N=C/c2ccncc2)n[nH]c1C`, the “hERG current change (%, negative = inhibition) at 10uM” value is reported as -10.9%.
With `CCOC(=O)N1CCN(c2ccc(C(F)(F)F)cn2)CC1` the figure was -4.3%; with `COc1cccc(/C=C2/Oc3ccccc3N(CC(=O)NCC3CCCO3)C2=O)c1` (stereo not shown), 14%; with `COc1cccc(C(=O)N2CCN(CCCc3ccccc3)CC2)c1OC.O=C(O)C(=O)O`, -46.7%.
Regarding `O=C(c1ccc(Cl)c(S(=O)(=O)N2CCCCCC2)c1)N1CCCC(C(F)(F)F)C1` (stereo not shown), the “hERG current change (%, negative = inhibition) at 10uM” value is listed as -58.9%.
With `COC(=O)C1=C(C)N(Cc2ccccc2)C(=NCCc2cccnc2)N[C@H]1c1ccccc1`, the “hERG current change (%, negative = inhibition) at 10uM” value is listed as -63%.
As for `CS(=O)(=O)c1nc(S(=O)(=O)c2ccc(Cl)cc2)c(NCCN2CCOCC2)s1`, the “hERG current change (%, negative = inhibition) at 10uM” value was -31.6%.
Consider `COc1ccc(C2=NOC(Cn3nc(C(=O)NCc4ccc5c(c4)OCO5)cc3-c3ccccc3)C2)cc1` (stereo not shown), for which the “hERG current change (%, negative = inhibition) at 10uM” value worked out at -17.4%.
Turning to `Cc1ccc(S(=O)(=O)n2c(CN3CCCC(C)C3)nc3ccccc32)cc1` (stereo not shown), the “hERG current change (%, negative = inhibition) at 10uM” value is recorded as -14.6%.
In the case of `C=CCn1c(SCC(=O)N2CCCC2)nc2c([nH]c3ccccc32)c1=O`, the “hERG current change (%, negative = inhibition) at 10uM” value is recorded as -29.6%.
With `Cc1ccc(-n2c(=O)c(C#N)cc3c(=O)n4cccc(C)c4nc32)cc1` the figure was 1.03%.
With `O=C(CN(Cc1ccccc1)C(=O)CNS(=O)(=O)c1ccccc1)NCc1ccco1` the figure was -0.255%; with `Cl.O=C(c1ccc(Cl)cc1)N1CCN(CCc2ccccn2)CC1`, -69%.
With `COc1ccc(CCNc2cc(C)[nH]c(=O)c2)cc1OC` the figure was 29.6%; with `COc1ccc(NC(=O)CN2CCN(c3ccc(C)cc3C)CC2)cc1`, -60.7%.
For the molecule `CCN(CC)CCNC(=S)Nc1ccc2nc(N3CCN(C)CC3)cc(C)c2c1`, the “hERG current change (%, negative = inhibition) at 10uM” value is given as -1.04%.
Regarding `COc1cc(OC)c(OC)cc1CN1CCCC(C(=O)N2CCCCC2)C1.O=C(O)C(=O)O` (stereo not shown), the “hERG current change (%, negative = inhibition) at 10uM” value is given as -1.45%.
Turning to `CC(C)C(=O)Nc1ccc2c(c1)nc(CCN1CCN(c3ccccc3)CC1)n2C`, the “hERG current change (%, negative = inhibition) at 10uM” value was -40.4%.
With `O=C(CSc1nnc(Cc2cc(=O)[nH]c(=O)[nH]2)n1-c1ccc(Cl)cc1)NC1CCCC1` the figure was 10.7%.
With `Cc1ccc(S(=O)(=O)NNC(=O)C2CCCCC2)cc1` the figure was 9.57%; with `CN(C)CCNC(=O)c1ccc2c(=O)n(Cc3ccc(Cl)cc3)c(=S)[nH]c2c1`, -27.8%.
Take `CN1CCN(c2ccccc2NC(=O)c2c(F)cccc2F)CC1`: the “hERG current change (%, negative = inhibition) at 10uM” value was -19.9%.
On to `O=C(/C=C/c1ccccc1[N+](=O)[O-])N1CCOCC1`, for which the “hERG current change (%, negative = inhibition) at 10uM” value is on record as 15.5%.
With `COc1cc(CNCCO)cc(Br)c1OCc1ccccc1Cl.Cl` the figure was -3.45%; with `COc1ccc(OC)c(C(=O)N2CCC(CCC(=O)NC3CC3)CC2)c1`, 13.1%.
Consider `CN(C)C1(CNC(=O)Nc2ccc(Cl)c(Cl)c2)CCCCC1`, for which the “hERG current change (%, negative = inhibition) at 10uM” value is given as -50.1%.
With `O=C(NCCN1CCOCC1)c1csc2c1CCCCC2` the figure was 5.21%.
With `CCn1c(SCC(=O)c2ccc(Cl)cc2)nnc1-c1cccs1`, the “hERG current change (%, negative = inhibition) at 10uM” value came to -10.8%.
For the molecule `COc1ccc(NC(=O)CSc2nc(=O)n(CCN(C)C)c3c2CCCC3)cc1OC`, the “hERG current change (%, negative = inhibition) at 10uM” value is on record as -11.5%.
For `Cc1cc(C)n2nc(SCCOc3ccccc3F)nc2n1`, the “hERG current change (%, negative = inhibition) at 10uM” value is given as -22.7%.
With `COc1ccc(OC)c(CCNC(=O)c2ccc(CS(=O)Cc3ccc(Cl)cc3)o2)c1` (stereo not shown) the figure was -31%; with `COc1ccc(CNC(=O)Cn2nc([N+](=O)[O-])c(Br)c2C)cc1OC`, -10.2%; with `O=C(c1ccco1)N1N=C(c2cccs2)CC1c1ccc(F)cc1` (stereo not shown), -29%.
In the case of `O=C(c1ccccc1)c1ccc(OCC(O)CN2CCOCC2)cc1` (stereo not shown), the “hERG current change (%, negative = inhibition) at 10uM” value is -10.8%.
With `c1ccc(-c2nn3c(Cn4nnc5ccccc54)nnc3s2)nc1`, the “hERG current change (%, negative = inhibition) at 10uM” value amounted to -14.4%.
For `Cc1ccc(C)c(-c2nnc(NC(=O)Cc3ccccc3)o2)c1`, the “hERG current change (%, negative = inhibition) at 10uM” value is recorded as 16.1%.
Regarding `O=C(N/N=C/c1cn[nH]c1-c1ccc(Cl)cc1)c1ccc([N+](=O)[O-])cc1`, the “hERG current change (%, negative = inhibition) at 10uM” value was -51.5%.
Take `CC1CCN(c2ccccc2NC(=O)c2ccc(Br)o2)CC1`: the “hERG current change (%, negative = inhibition) at 10uM” value is reported as -0.73%.
Turning to `Cc1ccc(-c2nc(CS(=O)CC(=O)NC3CCCC3)c(C)o2)cc1` (stereo not shown), the “hERG current change (%, negative = inhibition) at 10uM” value was found to be -13.3%.
Turning to `O=[N+]([O-])c1ccc(N2CCN(CCOc3nonc3-c3ccccc3)CC2)c(Cl)c1`, the “hERG current change (%, negative = inhibition) at 10uM” value is given as -4.17%.
With `CC(=O)Nc1cc2c(cc1NC(=O)Cn1nc(-c3ccccc3)ccc1=O)OCCO2` the figure was 11.9%; with `CCn1nnnc1SCC(=O)N1CCN(c2ccccc2)CC1`, -10.4%; with `Cc1cc(OCC(=O)NCCCn2ccnc2)c2c(C)cc(=O)oc2c1`, -22.5%.
Turning to `COc1cccc2sc(N(CCN(C)C)C(=O)c3ccc(S(=O)(=O)N4CCCC4)cc3)nc12.Cl`, the “hERG current change (%, negative = inhibition) at 10uM” value is given as -31.2%.
Consider `Cc1ccc(C(=O)Nc2cccc(C(F)(F)F)c2)cc1NC(=O)c1csc(-c2ccncc2)n1`, for which the “hERG current change (%, negative = inhibition) at 10uM” value is -62.5%.
Regarding `COc1ccc(CN2CCN(C(=O)C3CCC(CNS(=O)(=O)c4ccc(C)cc4)CC3)CC2)c(OC)c1OC` (stereo not shown), the “hERG current change (%, negative = inhibition) at 10uM” value is on record as -27.5%.
For the molecule `CCOC(=O)N1CCN(c2ncnc3c2[nH]c2ccc(OC)cc23)CC1`, the “hERG current change (%, negative = inhibition) at 10uM” value stood at -44.1%.
With `CCC1CCCCN1C/C=C/c1ccccc1[N+](=O)[O-]` (stereo not shown) the figure was -60.2%.
With `COc1ccccc1N1CCN(C2CC(=O)N(c3cccc(Br)c3)C2=O)CC1` (stereo not shown), the “hERG current change (%, negative = inhibition) at 10uM” value is listed as -53.7%.
Consider `COCc1c(C(=O)N/N=C(\C)c2ccncc2)nnn1-c1nonc1N`, for which the “hERG current change (%, negative = inhibition) at 10uM” value is given as 7.11%.
Turning to `O=C(N/N=C/c1cccc([N+](=O)[O-])c1O)C(O)(c1ccccc1)c1ccccc1`, the “hERG current change (%, negative = inhibition) at 10uM” value is 8.16%.
Turning to `Cc1ccc(SCCNS(=O)(=O)c2ccc3c(c2)OCCO3)cc1`, the “hERG current change (%, negative = inhibition) at 10uM” value was 2.17%.
In the case of `CCC1CCCCN1C(=O)CSc1nc(C)cc(C)n1` (stereo not shown), the “hERG current change (%, negative = inhibition) at 10uM” value is listed as -12.8%.
Regarding `CCCOC(=O)c1ccc(Cl)c(NC(=O)c2ccc(-c3ccccc3)cc2)c1`, the “hERG current change (%, negative = inhibition) at 10uM” value turned out to be -5.63%.
For `Br.C=CCN1CCc2cc(O)c(O)cc2C(c2ccccc2)C1` (stereo not shown), the “hERG current change (%, negative = inhibition) at 10uM” value amounted to -23.9%.
With `O=C(NCCCN1CCOCC1)c1ccc2c(c1)N(Cc1cccc(Cl)c1)C(=O)CS2` the figure was -16.7%; with `Cc1cccc(/C=N/n2c(C)nnc2C)c1`, -0.651%.
As for `CCN(Cc1nc2ccccc2c(=O)[nH]1)Cc1cc(=O)oc2cc(OC)ccc12`, the “hERG current change (%, negative = inhibition) at 10uM” value is -51.1%.
With `O=C(C[n+]1cc(-c2ccc(Cl)cc2)n2c1CCC2)Nc1nc(-c2ccccc2)cs1.[Cl-]`, the “hERG current change (%, negative = inhibition) at 10uM” value was -0.843%.
With `CC(C)NS(=O)(=O)c1ccc(CCC(=O)Nc2ccc3c(c2)OCO3)cc1` the figure was 1.66%; with `COc1cccc(NC(=O)CN2CCCCCC2)c1.Cl`, 11.6%.
For the molecule `CCOC(=O)C1CCCN(c2c(NCCN3CCCCC3C)c(=O)c2=O)C1` (stereo not shown), the “hERG current change (%, negative = inhibition) at 10uM” value turned out to be 5.47%.
In the case of `CCCN1CCC(=O)N([C@H](CSc2ccc(C)cc2)c2ccccc2)CC1`, the “hERG current change (%, negative = inhibition) at 10uM” value is listed as -76%.
For `COC(=O)CS(=O)(=O)c1cc(Br)cc2c1N(C(C)=O)CC2`, the “hERG current change (%, negative = inhibition) at 10uM” value is on record as 5.36%.
`CN(C)c1ccc(-c2nnn(CC(=O)Nc3ccccc3N3CCOCC3)n2)cc1`: the “hERG current change (%, negative = inhibition) at 10uM” value was -15.1%.
As for `CN(C(=O)COC(=O)C12CC3CC(CC(Cl)(C3)C1)C2)C1(C#N)CCCCC1`, the “hERG current change (%, negative = inhibition) at 10uM” value is recorded as -53.5%.
As to `COc1ccc(C2=NOC(Cn3nc(C(=O)NCc4ccccc4OC)cc3-c3ccccc3)C2)cc1` (stereo not shown), the “hERG current change (%, negative = inhibition) at 10uM” value was -16.2%.
With `Cc1ccc(-c2ccc(=O)n(CC(=O)NCCN3C(C)CCCC3C)n2)cc1` (stereo not shown) the figure was 0.00388%; with `O=C(CNC(=O)c1ccc(F)cc1)N/N=C/c1cn[nH]c1-c1ccccc1`, -18.1%; with `CSCCC(=O)N(C)CC1CCCN(CCc2cccc(C(F)(F)F)c2)C1` (stereo not shown), -74.6%.
Consider `O=C(NC(Cc1ccccc1)C(=O)O)/C(=C\c1cccc([N+](=O)[O-])c1)NC(=O)c1ccco1` (stereo not shown), for which the “hERG current change (%, negative = inhibition) at 10uM” value is 28.4%.
`CCOC(=O)c1ccc(N(CC(=O)NCC2CCCO2)C(=O)CCC(=O)Nc2cc(C)on2)cc1` (stereo not shown): the “hERG current change (%, negative = inhibition) at 10uM” value is given as 9.99%.

The values above are taken from PMC4336329 (PLoS ONE, 2015).
